Reference: PubChem BioAssay AID1159580 (chemical genetic matrix, 2015)
The whole screen tested about 5,500 compounds, of which about 2,000 (36%) were called active. Inconclusive results (about 18%) are left out. Rule as the data show it: active = normalized growth mostly below about 0.91 (no sharp cut-off); inconclusive = no clear call, values can overlap the other calls; inactive = mostly above about 0.92. The list shows a part of the results.

Assay: chemical genetic growth profiling, strain panel (AID 1159580);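 also: tested at 20 µM; growth read once vehicle control cultures reached saturation at 30 °C; 1 = growth at the plate median or of vehicle wells; lower values mean less growth of the strain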
Details: growth OD

Measured: normalized growth

CC(=O)Oc1cccc(O)c1
inactive: S. cerevisiae deletion strains, locus YJR075W, strain HOC1, hits give low values 1 | S. cerevisiae deletion strains, locus YKL009W, strain mrt4, hits give low values 1.01 | S. cerevisiae deletion strains, locus YKL068W, hits give low values 1 | S. cerevisiae deletion strains, locus YKL085W, strain MDH1 (second series), hits give low values 1 | S. cerevisiae deletion strains, locus YKL085W, strain MDH1, hits give low values 1 | S. cerevisiae deletion strains, locus YKL160W, strain elf1, hits give low values 1.01 | S. cerevisiae deletion strains, locus YKL190W, strain CNB1, hits give low values 1 | S. cerevisiae deletion strains, locus YKR001C, strain vps1, hits give low values 1.02 | S. cerevisiae deletion strains, locus YKR026C, strain gcn3, hits give low values 1.01 | S. cerevisiae deletion strains, locus YKR091W, strain srl3, hits give low values 1.01 | S. cerevisiae deletion strains, locus YLL001W, strain dnm1, hits give low values 1.02 | S. cerevisiae deletion strains, locus YLL026W, hits give low values 1.01 | S. cerevisiae deletion strains, locus YLL041C, strain sdh2, hits give low values 1.01 | S. cerevisiae deletion strains, locus YLR027C, strain aat2, hits give low values 1.03 | S. cerevisiae deletion strains, locus YLR039C, strain RIC1, hits give low values 1.04 | S. cerevisiae deletion strains, locus YLR058C, strain SHM2, hits give low values 1.01 | S. cerevisiae deletion strains, locus YLR102C, strain apc9, hits give low values 1.01 | S. cerevisiae deletion strains, locus YLR113W, strain HOG1, hits give low values 0.982 | S. cerevisiae deletion strains, locus YLR221C, strain rsa3, hits give low values 1.03 | S. cerevisiae deletion strains, locus YLR258W, strain gsy2, hits give low values 1.02 | S. cerevisiae deletion strains, locus YLR262C, strain YPT6 (second series), hits give low values 1.04 | S. cerevisiae deletion strains, locus YLR262C, strain YPT6, hits give low values 1.05 | S. cerevisiae deletion strains, locus YLR268W, strain sec22, hits give low values 1.02 | S. cerevisiae deletion strains, locus YLR320W, strain mms22, hits give low values 1.04 | S. cerevisiae deletion strains, locus YLR330W, strain CHS5, hits give low values 1.01 | S. cerevisiae deletion strains, locus YLR342W, strain FKS1 (second series), hits give low values 1.01 | S. cerevisiae deletion strains, locus YLR342W, strain FKS1, hits give low values 1.03 | S. cerevisiae deletion strains, locus YLR357W, strain rsc2, hits give low values 1.02 | S. cerevisiae deletion strains, locus YLR370C, strain arc18, hits give low values 1.01 | S. cerevisiae deletion strains, locus YLR371W, strain rom2, hits give low values 1 | S. cerevisiae deletion strains, locus YLR384C, strain iki3, hits give low values 1.01 | S. cerevisiae deletion strains, locus YLR418C, strain cdc73, hits give low values 1.05 | S. cerevisiae deletion strains, locus YML016C, strain PPZ1, hits give low values 1.01 | S. cerevisiae deletion strains, locus YML032C, strain rad52, hits give low values 1.02 | S. cerevisiae deletion strains, locus YML120C, strain ndi1, hits give low values 1.01 | S. cerevisiae deletion strains, locus YML124C, strain tub3, hits give low values 1.01 | S. cerevisiae deletion strains, locus YMR058W, strain fet3, hits give low values 1.03 | S. cerevisiae deletion strains, locus YMR078C, strain ctf18, hits give low values 1.02 | S. cerevisiae deletion strains, locus YMR125W, strain sto1, hits give low values 1.03 | S. cerevisiae deletion strains, locus YMR129W, hits give low values 1.01 | S. cerevisiae deletion strains, locus YMR205C, strain PFK2, hits give low values 1.03 | S. cerevisiae deletion strains, locus YMR223W, strain ubp8, hits give low values 1.02 | S. cerevisiae deletion strains, locus YMR231W, strain pep5, hits give low values 1.01 | S. cerevisiae deletion strains, locus YMR263W, strain SAP30, hits give low values 1 | S. cerevisiae deletion strains, locus YMR307W, strain GAS1, hits give low values 0.985 | S. cerevisiae deletion strains, locus YNL067W, strain RPL9B, hits give low values 0.996 | S. cerevisiae deletion strains, locus YNL071W, strain lat1, hits give low values 1.02 | S. cerevisiae deletion strains, locus YNL128W, strain TEP1, hits give low values 1.01 | S. cerevisiae deletion strains, locus YNL183C, strain NPR1, hits give low values 0.938 | S. cerevisiae deletion strains, locus YNL209W, strain ssb2, hits give low values 1.04 | S. cerevisiae deletion strains, locus YNL233W, strain BNI4, hits give low values 0.993 | S. cerevisiae deletion strains, locus YNL248C, strain rpa49, hits give low values 1.03 | S. cerevisiae deletion strains, locus YNL250W, strain rad50, hits give low values 1.06 | S. cerevisiae deletion strains, locus YNL271C, strain bni1, hits give low values 1.01 | S. cerevisiae deletion strains, locus YNL298W, strain CLA4, hits give low values 1.03 | S. cerevisiae deletion strains, locus YNL307C, strain MCK1, hits give low values 1.02 | S. cerevisiae deletion strains, locus YNL322C, strain KRE1 (second series), hits give low values 1.01 | S. cerevisiae deletion strains, locus YNR049C, strain mso1, hits give low values 1 | S. cerevisiae deletion strains, locus YNR052C, strain pop2, hits give low values 1.01 | S. cerevisiae deletion strains, locus YOL006C, strain TOP1, hits give low values 0.999 | S. cerevisiae deletion strains, locus YOL012C, strain htz1 0.912 | S. cerevisiae deletion strains, locus YOL147C, strain pex11, hits give low values 1.01 | S. cerevisiae deletion strains, locus YOR001W, strain rrp6, hits give low values 1.05 | S. cerevisiae deletion strains, locus YOR061W, strain CKA2, hits give low values 1.01 | S. cerevisiae deletion strains, locus YOR069W, strain VPS5, hits give low values 1 | S. cerevisiae deletion strains, locus YOR070C, strain gyp1, hits give low values 1.02 | S. cerevisiae deletion strains, locus YOR080W, strain dia2, hits give low values 1.01 | S. cerevisiae deletion strains, locus YOR083W, strain WHI5, hits give low values 1.01 | S. cerevisiae deletion strains, locus YOR106W, strain vam3, hits give low values 1.02 | S. cerevisiae deletion strains, locus YOR136W, strain idh2, hits give low values 1.02 | S. cerevisiae deletion strains, locus YOR144C, strain elg1, hits give low values 1.01 | S. cerevisiae deletion strains, locus YOR184W, strain ser1, hits give low values 1.03 | S. cerevisiae deletion strains, locus YOR231W, strain MKK1, hits give low values 0.977 | S. cerevisiae deletion strains, locus YOR265W, strain rbl2, hits give low values 1 | S. cerevisiae deletion strains, locus YOR270C, strain vph1, hits give low values 1.07 | S. cerevisiae deletion strains, locus YOR290C, strain snf2, hits give low values 1.01 | S. cerevisiae deletion strains, locus YOR316C, strain cot1, hits give low values 1.01 | S. cerevisiae deletion strains, locus YPL051W, strain arl3, hits give low values 1.04 | S. cerevisiae deletion strains, locus YPL078C, strain atp4, hits give low values 1.03 | S. cerevisiae deletion strains, locus YPL106C, strain sse1, hits give low values 1.01 | S. cerevisiae deletion strains, locus YPL240C, strain hsp82, hits give low values 1.03 | S. cerevisiae deletion strains, locus YPL241C, strain CIN2, hits give low values 1.01 | S. cerevisiae deletion strains, locus YPL256C, strain CLN2, hits give low values 0.951 | S. cerevisiae deletion strains, locus YPR119W, strain clb2, hits give low values 1.01 | S. cerevisiae deletion strains, locus YPR141C, strain kar3, hits give low values 1.01 | S. cerevisiae deletion strains, locus YPR163C, strain tif3, hits give low values 1.02 | S. cerevisiae deletion strains, locus YPR167C, strain met16, hits give low values 1.01 | S. cerevisiae deletion strains, strain wtn01, hits give low values 1.03 | S. cerevisiae strains, strain wild type, hits give low values 1.01
